rCAG RNA binder: binders of r(CAG) RNA repeats, primary screen, biochemical, fluorescence | AID 651821, 2012 | actives 1.3% (n = 370,000) | inhibition, % at 3 µM | r(CAG) RNA repeat, TO-PRO-1 dye displacement fluorescence;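 active = inhibition above the plate cutoff, the mean of all test compounds on that plate plus 3 SD, cut at about 35% in these data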;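 note: 0% = DMSO alone and 100% = 100 µM mitoxantrone as full dye displacement; higher means more dye released from RNA so lower well fluorescence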
ADAM10 inh: human ADAM10 inhibitors, primary screen, biochemical, QFRET, HTS | recombinant ADAM10, EDANS/DABCYL FRET peptide cleavage, 3 h | inhibition, % at 7 µM | actives 0.62% (n = 370,000) | AID 720582, 2013;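 active = inhibition above a per-campaign cutoff equal to the mean of compounds falling between control-based bounds plus 3 SD, cut at about 20% in these data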;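 note: 0% = DMSO wells while the 100% control is not disclosed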
AHR activator: AHR activators, primary screen, cell-based, luminescence, luciferase reporter, human; actives 2.5% (n = 320,000); activation, % at 5 µM; AHR-responsive luciferase reporter cells; in the data active = activation above about 47%;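 note: 0% = vehicle wells and 100% = reference agonist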
NR3A LBD binder: binders of NR3A ligand-binding domain, primary screen, biophysical, differential scanning fluorimetry, uHTS; AID 1259313, 2017; actives 2.5% (n = 340,000); NR3A LBD differential scanning fluorimetry, Tm shift; 0% = protein alone, 100% = glycine-bound protein; Tm shift relative to glycine control, % at 25 µM; Glutamate receptor ionotropic, NMDA 3A (GRIN3A) ligand-binding domain;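 active = melting temperature shift of at least 10% of the positive control shift, at one fixed dose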
ADAM17 inh: ADAM17 inhibitors, primary screen, biochemical, QFRET. Disintegrin and metalloproteinase domain-containing protein 17 (Homo sapiens), P78536. recombinant ADAM17, EDANS/DABCYL FRET peptide cleavage. inhibition, % at 6.95 µM. actives 0.83% (n = 370,000). AID 720648, 2013;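 active = inhibition above the mean of compounds lying between control limits plus 3 SD, set per campaign, cut at about 8.5% in these data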;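 note: 0% = DMSO-only wells as the low control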
KLK7 zymogen act: proKLK7 zymogen activators, primary screen, biochemical, fluorescence intensity; purified proKLK7, EDANS-DABCYL substrate fluorescence; 100% is mature enzyme control, 0% vehicle; activation, % at 7 µM; actives 0.9% (n = 370,000); AID 652039, 2013;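 active = activation above the mean of all tested compounds plus 3 SD, computed per campaign excluding outliers beyond control limits, cut at about 13% in these data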
ADAM10 confirm: human ADAM10 inhibitors, confirmation, biochemical, QFRET, triplicate; actives 1% (n = 2,100); shares compounds with ADAM10 inh; ADAM10 QFRET peptide cleavage, EDANS fluorescence; inhibition, % at 6.95 µM;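 active = inhibition above about 20% chosen separately for each screening run, limit read from the data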;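 note: 0% = DMSO wells and 100% = marimastat wells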
ADAM17 counter: ADAM17 inhibitors, counter-screen for ADAM10 exosite inhibitor project, biochemical, QFRET, high throughput. AID 743214, 2013. inhibition, % at 6.95 µM. shares compounds with ADAM10 inh. ADAM17 QFRET peptide cleavage, EDANS fluorescence. actives 0.5% (n = 2,100);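 active = mean triplicate inhibition above the solvent-only control wells' mean plus 3 SD, cut at about 12% in these data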;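 note: 0% = DMSO wells and 100% = marimastat wells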
ADAM10 counter: ADAM10 inhibitors, counter-screen for ADAM17 exosite inhibitor project, biochemical, FRET, human ADAM10; recombinant ADAM10, EDANS/DABCYL FRET peptide cleavage, 3 h; inhibition, % at 6.95 µM; AID 743256, 2014; shares compounds with ADAM17 inh; actives 47% (n = 2,900);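 active = mean inhibition over the triplicate runs exceeds the activity threshold set in the earlier primary screen, cut at about 20% in these data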;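 note: 0% = DMSO wells and 100% = marimastat wells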
ADAM17 confirm: ADAM17 inhibitors, hit retest, confirmation, biochemical, QFRET peptide cleavage. shares compounds with ADAM17 inh. recombinant ADAM17, EDANS/DABCYL QFRET peptide cleavage. inhibition, % at 6.95 µM. actives 65% (n = 2,900);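 active = mean inhibition across replicates above the hit cutoff set in the primary screen, cut at about 8.5% in these data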;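 note: 0% = DMSO wells and 100% = marimastat wells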
* marks the source's active call; other numbers are inactive results; . = no result given. Most compounds without a hit are left out; they make up all but 7% or so of the library.

SMILES	rCAG RNA binder	ADAM10 inh	AHR activator	NR3A LBD binder	ADAM17 inh	KLK7 zymogen act	ADAM10 confirm	ADAM17 counter	ADAM10 counter	ADAM17 confirm
Cc1nc(SC2CC(=O)N(c3cc(Cl)cc(Cl)c3)C2=O)nc2c1CCCC2 (centres undefined)	8	34*	0	-12	10*	0	5	1	11	8
COc1ccc(CN(C(=O)c2nsc(Cl)c2Cl)C(C(=O)NC2CCCCC2)c2ccc(OC)cc2)cc1 (centres undefined)	4	28*	2	0	8.8*	0	7	2	8	9.6*
CC1(Cc2ccccc2OC(F)(F)F)C(=O)Nc2ccc(-c3ccsc3)cc21 (centres undefined)	0	30*	.	.	10*	0	8	3	24*	14*
CCN(CC)S(=O)(=O)c1cc([N+](=O)[O-])ccc1NNC(=O)Nc1ccccc1OC	9	26*	12	0	10*	1	1	0	8	7
COc1ccc(C(=O)Nc2ccc(Cl)c(S(=O)(=O)Nc3ccccc3OC)c2)cc1	11	21*	9	3	13*	0	4	2	40*	23*
COC(=O)c1cc2c(c3c4cc(C)ccc4n(S(=O)(=O)c4cccc(C)c4)c13)C(=O)N(Cc1ccc(N(C)C)cc1)C2	13	1	.	.	1	-1	.	.	.	.
C#CCN(C(=O)c1ccc(OC)c(OC2CCN(C(C)C)CC2)c1)C1CCCCC1	-9	-12	.	4	2	0	.	.	.	.
C[C@H](NC(=O)c1nc[nH]c1C(=O)N[C@@H](CCCCNC(=O)OC(C)(C)C)C(=O)OC(C)(C)C)c1ccccc1	-2	21*	1	-5	12*	0	6	2	29*	18*
CCC(C)NS(=O)(=O)c1ccc(NC(=O)C(Sc2ccccc2)c2ccccc2)cc1 (centres undefined)	17	41*	-2	13*	20*	0	8	3	42*	22*
COCc1c(C(=O)Nc2nc(C)cs2)oc2ccccc12	-2	-6	14	0	-3	0	.	.	.	.
Cc1cccc(CS(=O)(=O)c2ncc(Cl)c(C(=O)Nc3c(C)cccc3C)n2)c1	0	-3	-3	1	-2	2	.	.	.	.
CCc1ccc(C(=O)COC(=O)CNC(=O)Cc2ccccc2)cc1	-11	7	3	1	-2	0	.	.	.	.
C=CCC[C@@H](Cc1ccc(F)cc1)C(=O)OC[C@@H](Cc1c[nH]c2ccccc12)NC(=O)[C@@H](CC=C)CC(=O)NCCO	1	28*	0	-4	17*	1	3	0	29*	15*
CC(C)C1C(=O)N(Cc2cn(CCC3OCCO3)nn2)CCS(=O)(=O)N1Cc1ccc(-c2ccc(F)cc2Cl)cc1 (centres undefined)	6	24*	.	.	10*	0	6	2	33*	17*
CC(C)(C)OC(=O)NCCCCCNC(=O)c1[nH]cnc1C(=O)Nc1ccc(Cl)cc1	1	31*	-3	0	14*	0	5	2	39*	22*
CCCN1CCCCC(NC(=O)c2ccc(-c3ccccc3)cc2)C1=O (centres undefined)	-1	-9	.	.	-6	0	.	.	.	.
O=C(NN=C/C=C/c1ccco1)c1cc(-c2ccc(Cl)cc2)n[nH]1	26	-5	.	.	1	-1	.	.	.	.
CCC(Oc1ccc(F)cc1)C(=O)N1CCCCCCC1 (centres undefined)	-2	-4	1	0	-1	1	.	.	.	.
Cc1nn(Cc2ccccc2Cl)c2sc(C(=O)NCc3ccc4c(c3)OCO4)cc12	16	23*	6	-4	12*	1	6	3	12	12*
Cc1ccc2c(c1)C1CS(=O)(=O)N(C3CCCC3)C(=O)N1C2 (centres undefined)	3	6	.	.	5	0	.	.	.	.
NNC(=O)/C(=N/Nc1ccccc1)S(=O)(=O)c1ccc(Cl)cc1	30	21*	-1	-4	11*	-1	4	3	15	9.9*
C[C@H](NC(=O)c1nc[nH]c1C(=O)NCc1ccc(CNC(=O)OC(C)(C)C)cc1)c1ccccc1	1	54*	1	-10	25*	0	3	1	29*	16*
Cc1ccc(C=Nn2c(-c3n[nH]c4c3CCC4)n[nH]c2=S)s1	15	-11	.	.	5	0	.	.	.	.
Cn1cc(S(=O)(=O)CC(=O)N2CCc3ccccc32)c2ccccc21	5	-2	7	0	2	0	.	.	.	.
C[C@@H]1COc2cc(N3CCCCC3)ccc2S(=O)(=O)N1	2	-9	.	.	-2	0	.	.	.	.
COc1ccccc1NS(=O)(=O)c1cc(NC(=O)c2cc(F)c(F)c(F)c2F)ccc1N1CCOCC1	10	22*	5	-1	8.8*	-1	11	3	43*	28*
